# Among all 48,000 compounds or so, about 13,000 (27%) showed an effect of 50% or more. The list shows a part of the results.
# Test system: Wolbachia pipientis
# Assay: Anti-Wolbachia Cell-Based Screen
# Type: functional
# Design: scale not given: in the data most compounds retested in dose-response had high values
# Settings: 5 µM
row,SMILES,Percent Effect [%]
1,CC(=O)NCCc1ccc(S(=O)(=O)N(C)C(C)C(C)(C)C)s1 (stereo not drawn),-15.89
2,CCn1cc(CN2CCCN(C(=O)CCSC)CC2)cn1,96.36
3,CCNC(=O)NCc1ccc(CN2CCCC(C)C2)cc1 (stereo not drawn),-3.525
4,CCn1c(C)nnc1CN(C)C1CCN(CCc2cccs2)C1 (stereo not drawn),-15.8
5,NC(=O)C1CCN(Cn2nc(-c3ccc(F)cc3)oc2=O)C1 (stereo not drawn),1.615
6,O=C(NCC(=O)N1CC2(CCCC2)c2c(F)cccc21)C1CC1,-3.819
7,CCN1CCC(CNCc2cc(OC)ccc2OC)C1 (stereo not drawn),4.75
8,CCCc1nc(C)cc(NC(C)Cc2cnccn2)n1 (stereo not drawn),10.99
9,CCN1CCC2(CCN(Cc3nccs3)CC2)C1=O.O=C(O)C(F)(F)F,-3.246
10,CCN1C(=O)C(C)(C)c2cc(NC(=O)c3ccco3)ccc21,-4.693
11,CC1COCCN1C(=O)c1ccc(=O)n(CCOc2ccccc2)n1 (stereo not drawn),-6.742
12,N#Cc1ccccc1OCCN1CCCC1Cn1cccn1 (stereo not drawn),7.756
13,c1ccc2c(c1)CC(Cc1cc(N3CCCC3)cnn1)CCO2 (stereo not drawn),-11.32
14,CN(Cc1ccsc1)Cc1nc(-c2ccncc2)no1,-1.44
15,N#Cc1ccc(OCCNc2cccc(C(=O)N3CCOCC3)c2)cc1,-3.52
16,COc1cccc(S(=O)(=O)CCN2CCN(CCO)CC2)c1,9.306
17,Cc1ccc(-n2nc(C)c3c(C)cc(OCC(=O)NC(C)C)nc32)cc1,109.8
18,CCc1ccc2nc(NCCOCCO)cc(C)c2c1,107.5
19,CN(CC1CCCCC1)C(=O)c1cn(C)nc1-c1cccnc1,20.64
20,CC(C)c1cc(NC(=O)c2ccncc2)[nH]n1,102.9
21,O=C(Cc1ccccn1)N1CCc2c(O)nc(-c3cnccn3)nc2C1,94.87
22,O=C(CCNC(=O)c1ccoc1)Nc1cccc(F)c1,8.68
23,Cc1ccc(N2CCO[C@H]3[C@H](OCC(=O)N4CCCC4)CC[C@@H]32)cc1.O=C(O)C(F)(F)F,-12.38
24,COc1ccc(-c2cc(C(=O)NCCCn3ccnc3C)n(C)n2)cc1,159.9
25,CN1C(=O)[C@H]2CC[C@@H]1CN(C(=O)Nc1cccc3ccccc13)C2,3.863

row,SMILES,Percent Effect [%]
1,CCOC(=O)c1ccccc1NC(=O)CN(C)Cc1ccccc1Cl.O=C(O)C(=O)O,16.66
2,Cc1nonc1CN1CC[C@@](O)(C2CCC2)[C@H](C)C1,2.704
3,O=S(=O)(Nc1ccccn1)c1cc(Cl)cc2c1OCC2,-2.666
4,O=C(CN1CCCc2c(F)cc(Br)cc21)N1CCCC1,-2.164
5,O=C(c1cnc(-c2ccco2)s1)N1CCCCC1Cn1cccn1 (stereo not drawn),80.46
6,O=C(NCCCOc1cccnc1)c1cn(CCc2ccccc2)nn1,-0.6541
7,NCC1CCC2(CCN(C(=O)c3ccccn3)CC2)CO1.O=C(O)C(F)(F)F.O=C(O)C(F)(F)F (stereo not drawn),112.6
8,CCc1csc(CNCC(=O)Nc2ccc(Cl)c(C)c2)n1,20.64
9,N#Cc1nccnc1N1CCC(c2nc(C(F)(F)F)c[nH]2)CC1,-6.885
10,Cc1ccc(N2C[C@H]3OCC[C@H]3[C@H](C(=O)NCc3ccco3)C2)nn1,0.2496
11,Cc1cc(C(F)F)nn1C(C)C(=O)NCc1ncc[nH]1 (stereo not drawn),132.9
12,CN(C)[C@@H]1CO[C@H](CNC(=O)CC(C)(C)C)[C@H]1O,-5.201
13,CN(CCCc1nccn1C)c1nccc(-c2cc(C(=O)O)ccn2)n1,93.19
14,CC(=O)c1cccc(OCC(=O)NS(=O)(=O)c2ccc(C)s2)c1,0.05865
15,CCOC(=O)[C@]12CCCN(Cc3cccs3)C[C@H]1CN(C(C)=O)C2.O=C(O)C(F)(F)F,93.24
16,COc1ccc(F)c(-c2cc(C(=O)NC3CC3)ccn2)c1,-1.956
17,CN1C(=O)CO[C@H](c2ccc(NC(=O)c3cccc(F)c3)cc2)[C@H]1CO,11.75
18,C1CCC(N2CCCN(c3nc(C4CC4)no3)CC2)C1,19.76
19,CN(C)C(=O)[C@@]12CCO[C@@H]1CCN(Cc1ccc3c(c1)OCO3)C2.O=C(O)C(F)(F)F,104.9
20,COc1ncccc1C(=O)NC1(c2cccc(F)c2)CCOCC1,0.9313
21,CCC1CN(C(=O)Cc2coc(-c3ccccc3)n2)CCO1 (stereo not drawn),-15.78
22,c1cnc2c(CN3CCCCC3c3ccncn3)cnn2c1 (stereo not drawn),72.9
23,CCC(C)(C)NC(=O)c1ccc(-c2ccco2)[nH]c1=O,-18
24,Cc1ncsc1C(=O)N1CCN(CCC(C)C)CC1,114
25,Cc1ccc(Cl)c(NC(=O)NC2(C)CCOC2)c1 (stereo not drawn),-14.51

row,SMILES,Percent Effect [%]
1,O=S(=O)(Cc1ccccc1F)NCCN1CCOCC1,-10.21
2,CCC[C@@H]1CN(C(=O)c2cc3ccccc3cc2O)C[C@H]1N(C)C,2.808
3,CCn1cc(CN2CCCN(C(=O)c3cc(C)no3)CC2)cn1,149.7
4,Cc1ccc2c(n1)N(CCN(C)C)CCN(C(=O)c1ccco1)C2,15.51
5,Cn1ccnc1CN1CCN(CC(O)c2cc(F)ccc2F)CC1 (stereo not drawn),92.89
6,Cc1ccc(CN2CCCC3(COCCN(Cc4c[nH]nn4)C3)C2)o1.O=C(O)C(F)(F)F.O=C(O)C(F)(F)F (stereo not drawn),-14.33
7,O=C(NC1(c2nc(C3CC3)no2)CCCCC1)c1ccncc1,-8.803
8,CCc1nc(C2CCCN(C(=O)c3cn(C)nc3C)C2)no1 (stereo not drawn),-1.661
9,Cn1cc(C(=O)N2CCO[C@@H]3CN(C4CCC4)C[C@@H]3C2)cn1,99.44
10,CC(C)(C)c1cc(C[C@H]2CNCC[C@H]2CC(=O)NC2CCCCC2)no1,10.2
11,CC1CCN(CCCNC(=O)C2CCCCC2)CC1,13.42
12,Fc1cnc(N2C[C@H]3CCC[C@@]3(COc3ccccn3)C2)nc1.O=C(O)C(F)(F)F.O=C(O)C(F)(F)F,-0.7444
13,Cc1noc([C@]23COC[C@H]2CN(C(=O)N2CCCC2)C3)n1,106.7
14,CC1CCN(CCNC(=O)c2ccn(-c3ccccc3)n2)CC1,84.83
15,O=C(c1csnn1)N1CCCC(n2cncn2)C1 (stereo not drawn),98.21
16,CN1CCC(c2cccc(NCc3nccn3C)n2)CC1,108.8
17,COc1c(C2CCCN2c2ncnc3sccc23)c(C)nn1C (stereo not drawn),-10.8
18,CCCn1ncc(-c2ccnc(NC3CCSC3)n2)c1C (stereo not drawn),-13.99
19,CCOc1ccc(CNC(C)c2cccc(S(=O)(=O)NC)c2)cc1 (stereo not drawn),0.3734
20,c1ncn(CC2CCCCN2Cc2noc(C3CC3)n2)n1 (stereo not drawn),-14.69
21,Cc1cc(C)n(CC2CCCCN2C(=O)c2ccc3nncn3c2)n1 (stereo not drawn),3.82
22,O=C(NC[C@H]1OC[C@@H](NCc2ccc(F)cc2)[C@@H]1O)N1CCOCC1,-11.78
23,Cc1noc(C)c1CN1CC[C@H]2OCC[C@@H](C(=O)NCC3CC3)[C@@H]2C1.O=C(O)C(F)(F)F,-16.42
24,O=C(CN1CCc2c(ncn2C2CC2)C1)NC1CC1,-2.463
25,COCCNC(=O)c1cccnc1Sc1cc(OC)ccc1OC,161.9

row,SMILES,Percent Effect [%]
1,Cc1ccc(NS(=O)(=O)c2cccc(C#N)c2)c(CN(C)C)c1,5.777
2,O=C1CC2(CCN(c3nncs3)C2)CN1c1ccccc1 (stereo not drawn),7.339
3,CN(C)C(=O)N1C[C@@H]2CC[C@H](C1)N(Cc1nnc(-c3ccccc3)o1)C2,137.1
4,CCOCC1CN(C(=O)c2cnoc2C)Cc2cnn(C)c21.O=C(O)C(F)(F)F (stereo not drawn),112.3
5,O=C(c1ccncc1)N1CCCN(Cc2nnc(C3CC3)o2)CC1,-12.73
6,Cn1nc(C2CN(C(=O)c3cccnc3)C2)c2nccnc21,106.4
7,Cn1ncnc1-c1ccnc(NCCCc2ccncc2)n1,-3.782
8,NC(=O)c1nc(COc2ccc3c(c2)OCO3)no1,26.77
9,Cc1cc(NCc2cc3n(n2)CCCN(C(=O)N(C)C)C3)ncn1,-7.228
10,O=C(C1COc2ccccc2C1)N(CCO)Cc1ccccc1 (stereo not drawn),3.539
11,OCCn1nccc1C1CCN(CCCOc2ccc(F)cc2)CC1,-1.646
12,CNC(=O)c1ccc(C2CN(C(=O)c3cncs3)CCO2)nc1 (stereo not drawn),-5.383
13,Cc1cccc(CS(=O)(=O)CC(=O)N(C)Cc2ccccc2F)c1,-4.083
14,COc1ccc2c(=O)n(CC3CCCN(C)C3)ccc2c1OC (stereo not drawn),-1.973
15,OC1CN(Cc2ccccc2)CCN(c2ccncc2)C1 (stereo not drawn),12.72
16,O=C(NC1CCCC1)N1C[C@H]2CN(c3ccncc3)C[C@@]2(C(=O)O)C1,-18.18
17,CC(C)c1cc(N2CCC(N)CC2)n2nccc2n1,-3.508
18,Cc1ccc(-c2nccn2-c2ccc(OC3CCN(C)CC3)cc2)o1,109.9
19,Cc1cc(OCC(=O)N2CCCC(c3ccn[nH]3)C2)no1 (stereo not drawn),1.786
20,Cc1cnc(Cn2cc(-c3cccc(C(C)N(C)C)c3)nn2)cn1 (stereo not drawn),-24.3
21,Cc1nc(CNC2CC(=O)N(CCc3cccc(Cl)c3)C2)c[nH]1 (stereo not drawn),91.72
22,CC(=O)N1CCN(C(=O)CCOc2ccc(C(C)C)cc2)CC1,-11.35
23,Cc1nn(-c2ccccc2)nc1C(=O)N1CCCC1c1cnn(C)c1 (stereo not drawn),5.794

# Source: ChEMBL document CHEMBL3988442, “University of Dundee, Small-Polar-MMV Screening Library” (2021)
